Results as given in PubChem BioAssay (NCATS).
“And” between values parts separate entries of the source, which are not always exact repeats. Equal values may be shown once. Results filed as inconclusive are left out. Where a call stands in place of a potency, no number is given. Some structures have more than one record in an assay (separate samples or runs), and their calls can disagree. The source made the active and inactive calls. Unless noted, the call rests on the fitted dose curve; in most records, active means well fitted curve in either direction with a large enough effect (not every such curve was filed as active); inconclusive means small, poorly fitted or top-dose-only effect, or another doubt; inactive means flat fitted curve, though single readings scatter.

Assays:
[1] = biological target: Cytochrome P450 1A2 (Homo sapiens) (UniProt P05177); assay: p450-cyp1a2 (AID 410; calls by dose curve; further: potency means the concentration at half of the fitted maximal effect)
Chain of Cytochrome P450 1A2 (Homo sapiens) (P05177 whole entry, looked up): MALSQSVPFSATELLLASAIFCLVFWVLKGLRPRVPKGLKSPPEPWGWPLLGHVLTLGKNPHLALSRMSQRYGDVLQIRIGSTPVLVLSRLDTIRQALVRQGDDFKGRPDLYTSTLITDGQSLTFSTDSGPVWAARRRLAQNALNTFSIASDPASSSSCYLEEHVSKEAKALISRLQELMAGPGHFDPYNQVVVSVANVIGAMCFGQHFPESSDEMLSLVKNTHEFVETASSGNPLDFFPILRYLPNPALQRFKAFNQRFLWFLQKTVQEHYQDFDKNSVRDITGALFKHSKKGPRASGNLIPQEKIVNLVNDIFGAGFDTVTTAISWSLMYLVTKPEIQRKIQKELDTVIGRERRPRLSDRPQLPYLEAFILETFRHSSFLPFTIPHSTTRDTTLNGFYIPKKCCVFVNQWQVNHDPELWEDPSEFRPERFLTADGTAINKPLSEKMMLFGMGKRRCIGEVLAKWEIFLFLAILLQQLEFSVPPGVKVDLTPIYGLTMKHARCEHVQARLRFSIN
In short: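 Luminescent demethylation readout: Luciferin-ME (100uM, equal to Km) turned over by 20nM CYP1A2 for 60 min at room temperature after NADPH regeneration addition, following 10 min compound preincubation. Normalization used 57 uM furafylline as full inhibition.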

[2] = biological target: Mitogen-activated protein kinase 10 (Mus musculus) (UniProt Q61831); assay: JNK3 AlphaScreen Assay (AID 530);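 further: kinase came from lysate of stimulated human HepG2 cells; signal reports phosphorylation of biotinylated GST-cJun 1-79 at Ser73 with 10 µM ATP; series mostly up to about 57 µM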
In short: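 qHTS titrations with 15 min compound pre-incubation before adding ATP (10 uM final). Read-out: AlphaScreen of Ser73-phosphorylated biotin-GST-cJun using HepG2 lysate JNK3 activated by IL-1β and TNFα.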

[3] = biological target: 3',5'-cyclic-AMP phosphodiesterase 4B (Homo sapiens) (UniProt Q07343); assay: qHTS Assay for Inhibitors of PDE-IV (AID 607; active means well fitted activation curve with a large enough effect in the main read-out, with a control signal flat, not every such curve was filed as active)
Chain of 3',5'-cyclic-AMP phosphodiesterase 4B (Homo sapiens) (Q07343 whole entry, looked up): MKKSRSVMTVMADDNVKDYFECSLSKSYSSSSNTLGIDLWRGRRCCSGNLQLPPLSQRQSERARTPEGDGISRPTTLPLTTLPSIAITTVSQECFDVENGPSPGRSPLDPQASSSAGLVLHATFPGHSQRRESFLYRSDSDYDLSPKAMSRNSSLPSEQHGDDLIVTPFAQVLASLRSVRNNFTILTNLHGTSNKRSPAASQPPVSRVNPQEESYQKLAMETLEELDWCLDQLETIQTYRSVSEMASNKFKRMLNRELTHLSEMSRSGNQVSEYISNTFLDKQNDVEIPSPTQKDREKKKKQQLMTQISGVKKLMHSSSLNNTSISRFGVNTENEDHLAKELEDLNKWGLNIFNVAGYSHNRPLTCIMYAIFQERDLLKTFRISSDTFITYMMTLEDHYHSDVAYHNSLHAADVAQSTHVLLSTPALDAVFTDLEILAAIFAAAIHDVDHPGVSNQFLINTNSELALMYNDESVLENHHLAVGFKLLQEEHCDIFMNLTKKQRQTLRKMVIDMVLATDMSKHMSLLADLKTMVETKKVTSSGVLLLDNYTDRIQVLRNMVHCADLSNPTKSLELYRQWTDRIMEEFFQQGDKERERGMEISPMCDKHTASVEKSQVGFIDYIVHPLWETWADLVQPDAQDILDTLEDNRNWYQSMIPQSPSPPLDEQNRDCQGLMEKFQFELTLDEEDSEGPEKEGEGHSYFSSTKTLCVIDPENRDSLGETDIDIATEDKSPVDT
In short: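 Live HEK293 cells with a modified cyclic nucleotide-gated (CNG) channel report intracellular cAMP via membrane-potential dye fluorescence (ex 535/em 590 nm). Endogenous PDE-IV was targeted. Compounds were tested at up to 22.9 uM final; RO 20-1724 100 uM served as control.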

| Compound | Potency [1] | Potency [2] | Potency [3] |
| --- | --- | --- | --- |
| CCCn1c(=O)[nH]c2nc(-c3ccc(S(=O)(=O)O)cc3)[nH]c2c1=O | inactive | inactive |  |
| N[C@@H](Cn1cc(I)c(=O)n(Cc2ccc(C(=O)O)cc2)c1=O)C(=O)O | 31.6 µM (active) | inactive |  |
| N[C@@H](Cc1cc(CP(=O)(O)O)cc(-c2ccccc2Cl)c1)C(=O)O | inactive | inactive | inactive |
| CC(=O)Nc1ccc(OC[C@@H](O)CNC(C)C)cc1 | inactive | inactive | inactive |
| N#CC(=C(/N)Sc1ccccc1N)/C(C#N)=C(/N)Sc1ccccc1N | 12.6 µM (active) and 31.6 µM (active) | inactive | inactive |
| c1ccc2oc(C3=NCCN3)cc2c1 | 5.01 µM (active) | inactive |  |
| C=C[C@@]1(C)CC(=O)[C@@]2(O)[C@@]3(C)[C@@H](O)CCC(C)(C)[C@@H]3[C@H](O)[C@H](OC(C)=O)[C@@]2(C)O1 | 31.6 µM (active) | inactive |  |
| NCCCCCCNS(=O)(=O)c1cccc2ccccc12 |  | inactive | inactive |
| C[C@@]12C(=O)OC(=O)[C@@]1(C)[C@@H]1CC[C@@H]2O1 | 31.6 µM (active) |  | inactive |
| CCCCCCCCCCCCCCCC(=O)C(F)(F)F | 31.6 µM (active) | inactive | inactive |
| CC(C)NC[C@@H](O)COc1ccc(CCOCC2CC2)cc1 | 15.8 µM (active) and 12.6 µM (active) and inactive | inactive | inactive |
| O[C@@H](c1ccccc1)C1CCN(CCc2ccccc2)CC1 |  | inactive |  |
| C[C@@H]1Nc2ccc(Cl)cc2S(=O)(=O)N1 |  | inactive | inactive |
| N[C@@H](Cn1cc(F)c(=O)[nH]c1=O)C(=O)O |  | inactive |  |
| COc1ccccc1N1CCN(C[C@@H]2CN3C(=O)N(C)c4ccccc4C3=N2)CC1 | 31.6 µM (active) |  | inactive |
| CCC(C)(C)N=C(NC#N)Nc1cccnc1 | 12.6 µM (active) | inactive | inactive |
| Cc1cccc(/C=C\c2ccccc2)n1 | 631 nM (active) and 398 nM (active) | inactive | inactive |
| NS(=O)(=O)c1cc2c(cc1Cl)N[C@@H]([C@@H]1C[C@@H]3C=C[C@H]1C3)NS2(=O)=O |  | inactive | inactive |
